Drawing on PubChem BioAssay (NCI), this text covers growth inhibition for ten compounds.

Molecules are shown by their SMILES. About 79,000 compounds went through this panel and 15% of them were active in at least one assay; those are over-represented in the sample as a whole. A number with no mark means an inactive call. The source made the active and inactive calls. Rule as the data show it: active = growth inhibition above about 70%; inactive = the rest.

The nature of experiment [1]: NCI Yeast Anticancer Drug Screen. Data for the rad50 strain (AID 155).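 Also: 0% = growth of vehicle-only cultures of the same strain.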 To be noted: S. cerevisiae rad50 strain growth inhibition, stronger effect = higher value. The essentials:
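Inhibition values express reduced yeast growth in compound-treated cultures relative to vehicle-treated controls.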

Experiment [2] can be described thus: NCI Yeast Anticancer Drug Screen. Data for the mec2-1 strain (AID 157). The conditions noted are these: S. cerevisiae mec2-1 strain, stronger effect = higher value. The essentials: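 Mutant yeast (mec2-1) grown with compound; growth inhibition relative to vehicle control reported.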
Experiment [3] can be described thus: NCI Yeast Anticancer Drug Screen. Data for the sgs1 mgt1 strain (AID 161).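 Also: 0% = growth of cultures given vehicle only.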 To be noted: S. cerevisiae sgs1 mgt1 strain, stronger effect = higher value. The procedure, abridged: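 Compounds are added to genetically altered yeast, and growth is compared with cultures given vehicle alone to give percent inhibition.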
Experiment [4] in a line: NCI Yeast Anticancer Drug Screen. Data for the cln2 rad14 strain (AID 165).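 Also: 0% = growth equal to vehicle treated cultures.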 To be noted: S. cerevisiae cln2 rad14 strain, stronger effect = higher value. The procedure, abridged:
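Readout is yeast growth inhibition versus vehicle-treated controls, using a strain with cln2 and rad14 alterations exposed to compound.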

Experiment [5] can be described thus: NCI Yeast Anticancer Drug Screen. Data for the bub3 strain (AID 167). To be noted: S. cerevisiae bub3 mutant strain, stronger effect = higher value. The procedure, abridged: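 Steps: expose the mutant yeast strain to compound; grow alongside vehicle-treated cultures; measure growth; express inhibition against the vehicle cultures.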
The nature of experiment [6]: NCI Yeast Anticancer Drug Screen. Data for the mlh1 rad18 strain (AID 175). The conditions noted are these: S. cerevisiae mlh1 rad18 strain growth inhibition, stronger effect = higher value. The essentials: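 Genetically defined yeast (DNA repair-deficient) exposed to compounds; growth inhibition determined relative to vehicle.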
Where [7] appears, read: at 5.0 µM (retest, dose inferred, filed as 0.5).
The mark [8] stands for this setting: at 50.0 µM (retest, dose inferred, filed as 5.0).

For the compound `C=C(CSCCCCCCCCCCCC)C(=O)O`, the growth inhibition was 98% (active) in experiment [1] (setting [7]); 97% (active) in experiment [1] (setting [8]); 98.5% (active) in experiment [1] (at 50.0 µM); 99% (active) in experiment [2] (setting [7]); 98% (active) in experiment [2] (setting [8]); 98.9% (active) in experiment [2] (at 50.0 µM). The growth inhibition is 98% (active) in experiment [3] (setting [7]); 97% (active) in experiment [3] (setting [8]); 98.5% (active) in experiment [3] (at 50.0 µM); 98% (active) in experiment [4] (setting [7]); 96% (active) in experiment [4] (setting [8]); 94.3% (active) in experiment [4] (at 50.0 µM). The growth inhibition was 98% (active) in experiment [5] (setting [7]), 96% (active) in experiment [5] (setting [8]) and 99.3% (active) in experiment [5] (at 50.0 µM).
Turning to `O=C(O)c1ccc(OCc2ccccc2)c(Cl)c1`, the growth inhibition in experiment [1] (setting [7]) was 16%; in experiment [1] (setting [8]), 36%; in experiment [1] (at 50.0 µM), 52.8%; in experiment [2] (setting [7]), 22%; in experiment [2] (setting [8]), 44%; in experiment [2] (at 50.0 µM), 25.5%. Also, the growth inhibition in experiment [3] (setting [7]) was 11%; in experiment [3] (setting [8]), 38%; in experiment [3] (at 50.0 µM) it was 30.9%; in experiment [4] (setting [7]), -8%; in experiment [4] (setting [8]), 39%; in experiment [4] (at 50.0 µM) it was 54.2%. Further, the growth inhibition in experiment [5] (setting [7]) was 3%; in experiment [5] (setting [8]) it was 17%; in experiment [5] (at 50.0 µM) it was 38.2%; in experiment [6] (setting [7]), 12%; in experiment [6] (setting [8]), 47%; in experiment [6] (at 50.0 µM), 59.1%.
Turning to `CC(C=O)=C(c1ccccc1)c1ccccc1`, the growth inhibition in experiment [1] (setting [7]) was -147%; in experiment [1] (setting [8]), -157%; in experiment [1] (at 50.0 µM) it was 23.8%; in experiment [2] (setting [7]), -50%; in experiment [2] (setting [8]), -56%; in experiment [2] (at 50.0 µM), 24.6%. Also, the growth inhibition was -57% in experiment [3] (setting [7]); -64% in experiment [3] (setting [8]); 49.2% in experiment [3] (at 50.0 µM); -54% in experiment [4] (setting [7]); -56% in experiment [4] (setting [8]); 23.8% in experiment [4] (at 50.0 µM). Also, the growth inhibition was -62% in experiment [5] (setting [7]); -74% in experiment [5] (setting [8]); 0.3% in experiment [5] (at 50.0 µM); -115% in experiment [6] (setting [7]); -111% in experiment [6] (setting [8]); 28.4% in experiment [6] (at 50.0 µM).
With `CN1CC(CN2CCCCC2)C(O)C(c2ccccc2)C1` (stereo not drawn), the growth inhibition in experiment [1] (setting [7]) is -3%; in experiment [1] (setting [8]) it was -1%; in experiment [1] (at 50.0 µM), 10.2%; in experiment [2] (setting [7]), -5%; in experiment [2] (setting [8]), -1%; in experiment [2] (at 50.0 µM), -4.5%. Further, the growth inhibition in experiment [3] (setting [7]) is -3%; in experiment [3] (setting [8]) it was 6%; in experiment [3] (at 50.0 µM), 9.3%; in experiment [4] (setting [7]) it was -5%; in experiment [4] (setting [8]) it was -3%; in experiment [4] (at 50.0 µM), 34.4%. Moreover, the growth inhibition in experiment [5] (setting [7]) is -4%; in experiment [5] (setting [8]) it was -8%; in experiment [5] (at 50.0 µM), 2.65%; in experiment [6] (setting [7]), -3%; in experiment [6] (setting [8]), -2%; in experiment [6] (at 50.0 µM) it was 56.5%.
For the compound `COc1ccc2[nH]cc(C(=O)O)c2c1`, the growth inhibition in experiment [1] (setting [7]) is -4%; in experiment [1] (setting [8]), 55%; in experiment [1] (at 50.0 µM), 38%; in experiment [2] (setting [7]), -5%; in experiment [2] (setting [8]), 65%; in experiment [2] (at 50.0 µM), 2.6%. Further, the growth inhibition was 7% in experiment [3] (setting [7]); 31% in experiment [3] (setting [8]); 66.3% in experiment [3] (at 50.0 µM); 0% in experiment [4] (setting [7]); 36% in experiment [4] (setting [8]); 40% in experiment [4] (at 50.0 µM). The growth inhibition in experiment [5] (setting [7]) was 1%; in experiment [5] (setting [8]), 46%; in experiment [5] (at 50.0 µM) it was 79.8% (active); in experiment [6] (setting [7]), -30%; in experiment [6] (setting [8]), 84% (active); in experiment [6] (at 50.0 µM), 25%.
Regarding `CN(C)c1ccc(C2(c3ccc(N(C)C)cc3)OC(=O)c3ccccc32)cc1`, the growth inhibition is 2% in experiment [1] (setting [7]); -6% in experiment [1] (setting [8]); 26.6% in experiment [1] (at 50.0 µM); 1% in experiment [2] (setting [7]); -6% in experiment [2] (setting [8]); 14.2% in experiment [2] (at 50.0 µM). Further, the growth inhibition in experiment [3] (setting [7]) is 1%; in experiment [3] (setting [8]) it was -3%; in experiment [3] (at 50.0 µM), 14.5%; in experiment [4] (setting [7]), -5%; in experiment [4] (setting [8]), -26%; in experiment [4] (at 50.0 µM), 16.9%. In addition, the growth inhibition was 60% in experiment [5] (setting [7]), 61% in experiment [5] (setting [8]) and 82.6% (active) in experiment [5] (at 50.0 µM).
For `CCCCCCCCCCCCCCCCOS(=O)(=O)O`, the growth inhibition in experiment [1] (setting [7]) was 24%; in experiment [1] (setting [8]) it was 99% (active); in experiment [1] (at 50.0 µM), 98% (active); in experiment [2] (setting [7]) it was 13%; in experiment [2] (setting [8]), 100% (active); in experiment [2] (at 50.0 µM), 98.5% (active). Moreover, the growth inhibition in experiment [3] (setting [7]) was 49%; in experiment [3] (setting [8]), 100% (active); in experiment [3] (at 50.0 µM) it was 98.8% (active); in experiment [4] (setting [7]) it was 5%; in experiment [4] (setting [8]), 99% (active); in experiment [4] (at 50.0 µM), 97.7% (active). Further, the growth inhibition was 20% in experiment [5] (setting [7]); 100% (active) in experiment [5] (setting [8]); 98.8% (active) in experiment [5] (at 50.0 µM); 42% in experiment [6] (setting [7]); 100% (active) in experiment [6] (setting [8]); 99% (active) in experiment [6] (at 50.0 µM).
`COc1ccc(NS(=O)(=O)c2ccc(N=Cc3c4ccccc4nc4cc(Cl)ccc34)cc2)nn1`: the growth inhibition in experiment [1] (setting [7]) was 23%; in experiment [1] (setting [8]) it was -9%; in experiment [1] (at 50.0 µM) it was 94.2% (active); in experiment [2] (setting [7]), 14%; in experiment [2] (setting [8]) it was -5%; in experiment [2] (at 50.0 µM), 91.8% (active). The growth inhibition was 17% in experiment [3] (setting [7]); -8% in experiment [3] (setting [8]); 95.6% (active) in experiment [3] (at 50.0 µM); 5% in experiment [4] (setting [7]); -6% in experiment [4] (setting [8]); 36.9% in experiment [4] (at 50.0 µM). For the same compound, the growth inhibition was 22% in experiment [5] (setting [7]); -4% in experiment [5] (setting [8]); 52.2% in experiment [5] (at 50.0 µM); 13% in experiment [6] (setting [7]); -4% in experiment [6] (setting [8]); 95.8% (active) in experiment [6] (at 50.0 µM).
`[N-]=[N+]=CC(=O)c1ccc(C(=O)C=[N+]=[N-])cc1`: the growth inhibition in experiment [1] (setting [7]) was 8%; in experiment [1] (setting [8]), 95% (active); in experiment [1] (at 50.0 µM), 99.2% (active); in experiment [2] (setting [7]) it was 12%; in experiment [2] (setting [8]), 99% (active); in experiment [2] (at 50.0 µM), 99.5% (active). Also, the growth inhibition in experiment [3] (setting [7]) is 10%; in experiment [3] (setting [8]), 95% (active); in experiment [3] (at 50.0 µM), 99.4% (active); in experiment [4] (setting [7]), 8%; in experiment [4] (setting [8]), 98% (active); in experiment [4] (at 50.0 µM), 98.7% (active). The growth inhibition in experiment [5] (setting [7]) was 5%; in experiment [5] (setting [8]), 98% (active); in experiment [5] (at 50.0 µM), 99.5% (active).
Regarding `Cc1ccc(SCc2ccc(Cl)cc2Cl)nn1`, the growth inhibition in experiment [1] (setting [7]) was -1%; in experiment [1] (setting [8]) it was 64%; in experiment [1] (at 50.0 µM), 96.8% (active); in experiment [2] (setting [7]) it was -16%; in experiment [2] (setting [8]), 85% (active); in experiment [2] (at 50.0 µM), 94% (active). Also, the growth inhibition was -4% in experiment [3] (setting [7]); 85% (active) in experiment [3] (setting [8]); 82.8% (active) in experiment [3] (at 50.0 µM); 0% in experiment [4] (setting [7]); 20% in experiment [4] (setting [8]); 25.9% in experiment [4] (at 50.0 µM). Moreover, the growth inhibition in experiment [5] (setting [7]) is 12%; in experiment [5] (setting [8]), 61%; in experiment [5] (at 50.0 µM) it was 93.8% (active).
